# Measured values reported in PubChem BioAssay AID651582 (Sanford-Burnham Center for Chemical Genomics, 2012).
# The campaign covered roughly 230,000 compounds. About 1,500 (0.65%) were called active.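 Rule for the calls: active = pattern-corrected inhibition of lipid staining of at least 50% with the nuclear-stain viability signal not falling by more than 50%; inactive = the rest, inconclusive results apart.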 The full list was thinned out, with actives kept by preference.
# Test: inhibitors of triacylglycerol accumulation, primary screen, cell-based, uHTS, fluorescence, H9c2 (AID 651582);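 for inhibition: 0% = DMSO wells and 100% = triacsin C control wells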
# Details: H9c2 cells, Nile Red lipid (TAG) fluorescence, at 12.5 µM, cells loaded with 200 µM oleic acid; DAPI nuclei signal change (viability), lower = more cytotoxic: measured here: DAPI nuclei count viability; inhibition: stronger effect = higher value
Structure (SMILES),"DAPI nuclei signal change (viability), lower = more cytotoxic [%]",inhibition
CCc1nc2c(OCC(=O)C(C)(C)C)cccn2c1N(C)C(=O)c1ccccc1F,-14.1,14.9% (inactive)
Cc1cc(Oc2ccccc2)nc(N2CCOCC2)n1,6.77,-9.8% (inactive)
CCS(=O)(=O)c1cc([N+](=O)[O-])c(Sc2ccccc2N)s1,-4.87,14.6% (inactive)
CC(C)C(=O)N1CCC2(CC1)Oc1ccc(F)cc1C(=O)C21CC(c2ccccc2)=NO1 (stereo not given),-26.9,60% (active)
CC(=O)NC12CC3CC(C1)CC(C(=O)N1CCN(C(=O)c4ccco4)CC1)(C3)C2,0.13,-4.34% (inactive)
O=C(CSc1c2c(nc3ccc(Cl)cc13)CCCC2)NCc1ccco1,13.7,2.61% (inactive)
CCN1C[C@@H]2[C@@H]3C(=O)N(Cc4ccccc4)C(=O)[C@@H]3[C@](C)(C1=O)N2C(=O)c1ccc(C(C)(C)C)cc1,-6.19,19.2% (inactive)
CN(C)C(=S)N=c1ssc(=S)n1Cc1ccco1,-24,51% (active)
O=C(CN1C(=O)NC2(CCCCCC2)C1=O)NCc1ccc(F)cc1,0.843,-2.12% (inactive)
COc1ccc(C(O)c2nc(-c3ccc(OC)nc3)cs2)cc1 (stereo not given),4.55,-44.6% (inactive)
COc1ccc(C(=O)N(C)Cc2ccc(OC)c(OC)c2OC)cc1S(=O)(=O)N1CCOCC1,-5.3,8.22% (inactive)
CCOC(=O)/C=c1\s/c(=C\c2ccc(C#N)cc2)c(=O)n1CC(=O)Nc1cccc(C)c1C,-32.2,50.4% (active)
O=C(Nc1ccccc1)Oc1cccc2cccnc12,-22.4,63.4% (active)
CC[C@]1(c2ccccc2OC)C(=O)N(C(=O)OC)N1C(=O)OC,11,-4.89% (inactive)
COc1ccccc1-n1c(=S)[nH]c2c(sc(=S)n2-c2ccc(C)cc2C)c1=O,-48.2,65.4% (active)
C=CC(=O)Nc1ccc(Nc2ccnc(Nc3ccc(N4CCN(C)CC4)cc3)n2)cc1,-47,88.2% (active)
COC(=O)c1ccc(-c2c(-c3ccccc3)ncc3cc(OC)c(OC)cc23)cc1,-46.2,70.6% (active)
COc1ccc(NC(=O)CN(C)CC(=O)Nc2cccc(C(F)(F)F)c2)cc1,6.16,-9.17% (inactive)
O=C(Nc1cccc(C(=O)O)c1)/C(=C\c1ccccc1)NC(=O)c1ccc(Br)o1,-3.36,6.66% (inactive)
COc1ccc(OC)c(NC(=O)C2CCCN2S(=O)(=O)c2ccc3c(c2)CC(C)N3C(C)=O)c1 (stereo not given),-10.6,-4.08% (inactive)
O=C(Nc1ccc(Br)cn1)c1ccc([N+](=O)[O-])o1,-72.2,83.9% (inactive)
CN(/N=C/c1ccccc1)C(=S)c1ccccc1,-19.1,63.6% (active)
COc1ccc(NC(=O)CSc2nnc(C3CC3)n2C)cc1S(=O)(=O)N1CCCCC1,9.15,-10.9% (inactive)
O=C(CCc1ccc(S(=O)(=O)N2CCOCC2)cc1)OCC(=O)c1ccc(Br)cc1,5.4,-35.9% (inactive)
N#Cc1ccc(-c2ccc3nccn3c2)cc1,18.4,-21.5% (inactive)

Structure (SMILES),"DAPI nuclei signal change (viability), lower = more cytotoxic [%]",inhibition
COc1ccc(NC(=O)c2cc(-c3ccc(C)cc3)on2)cc1,4.01,-3.75% (inactive)
Cc1ccc(/C=N/NC(=S)Nc2cccc(S(=O)(=O)N(C)C)c2)o1,-39,65.8% (active)
CC(C)C[C@H](CO)Nc1nc(N(C)c2cccc(Cl)c2)c2ncn(C(C)C)c2n1,-1.92,-3.43% (inactive)
O=CNc1cc(-c2ccc(C(=O)N3CCOCC3)cc2)cn2c(-c3ccc(F)cc3)cnc12,-10.1,16.1% (inactive)
CCCC[C@H]1COCCS(=O)(=O)N1Cc1cccc(Cl)c1,-5.51,5.89% (inactive)
Cc1cccc(NC(=O)c2ccc([N+](=O)[O-])o2)c1,-57.9,80.8% (inactive)
COc1cc(OC)cc(C(=O)NNC(=O)CCOc2ccccc2OC)c1,-6.59,7.42% (inactive)
C=C1CCC(N(O)c2cc(C)on2)C(=C)CCC2C1CC2(C)C (stereo not given),2.7,-2.19% (inactive)
C=C(C)C(=O)O[C@H]1C/C(C)=C\C(=O)/C=C(\C)[C@H](O)[C@@H]2OC(=O)C(=C)[C@@H]21,-49.2,51.2% (active)
C=CCn1c(SCC(=O)NCC2CCCO2)nc2sc(C)c(C)c2c1=O (stereo not given),4.45,-8.48% (inactive)
Cc1nnc(N/N=C/c2cccs2)[nH]c1=O,4.89,29.3% (inactive)
CN1CCn2cnc(C(=O)NCC(=O)OC(C)(C)C)c2C1=O,-1.68,-2.56% (inactive)
COc1ccc(-c2csc(-c3cccs3)n2)cc1OC,-4.83,-5.04% (inactive)
Cc1cccc(NC(=O)CN2C(=O)c3ccccc3C2=O)c1C,2.88,-5.58% (inactive)
O=C(CSc1nc(Nc2ccccc2)nc(N2CCOCC2)n1)Nc1cc(Cl)ccc1O,-18.9,34.4% (inactive)
COC(C[C@H](O)CC(=O)COCc1ccccc1)OC,-39.1,53.8% (active)
CSc1nc2ccc(NC(=O)c3c(F)cccc3F)cc2s1,1.73,-11.3% (inactive)
NC(=O)c1ncn([C@@H]2O[C@H](CN=C3NS(=O)(=O)c4ccccc43)[C@@H](O)[C@H]2O)n1,-1.84,13.5% (inactive)
CC1CCC2(CC1)NC(=O)N(CC(=O)c1ccc3c(c1)OCO3)C2=O (stereo not given),5.46,-2.45% (inactive)
O=C1OCC2=C1C(c1ccc(Cl)cc1)c1cc3c(cc1O2)OCO3 (stereo not given),6.8,11% (inactive)
CCCn1c(N)c(C(=O)CSc2nnc(Cc3cccs3)n2C2CC2)c(=O)[nH]c1=O,-3.34,5.02% (inactive)
O=C(COC(=O)/C=C/c1ccc(Cl)cc1)NC1CCS(=O)(=O)C1 (stereo not given),-1.68,1.31% (inactive)
CNC(=O)c1ccc(NC(=O)c2cccc(C(F)(F)F)c2)cc1,-4.98,-1.2% (inactive)
Cc1ccccc1Cn1c(C)c(C(=O)NCc2cccc(C(F)(F)F)c2)sc1=O,2.91,13.2% (inactive)
CCc1ccc(-n2c(=S)sc3c(=O)n(-c4ccccc4OC)c(=S)[nH]c32)cc1,8.9,-2.37% (inactive)
